What all share (assay): DAPPL (digital affinity profiling via proximity ligation, sequencing); 10 mM Tris-HCl pH 7.5, 50 mM NaCl, 1 mM DTT, 4% glycerol, room temperature, 30 min; GST-TFs on glutathione beads, 16-mer random dsDNA library, 0.1% formaldehyde crosslink after washing; high values mean tight binding
Conditions in all cases: protein: recombinant; tags: N-terminal GST; dsDNA, one strand shown

One assay deals with T1, FLI1 (Homo sapiens, UniProt Q01543 1-452).
T1 sequence: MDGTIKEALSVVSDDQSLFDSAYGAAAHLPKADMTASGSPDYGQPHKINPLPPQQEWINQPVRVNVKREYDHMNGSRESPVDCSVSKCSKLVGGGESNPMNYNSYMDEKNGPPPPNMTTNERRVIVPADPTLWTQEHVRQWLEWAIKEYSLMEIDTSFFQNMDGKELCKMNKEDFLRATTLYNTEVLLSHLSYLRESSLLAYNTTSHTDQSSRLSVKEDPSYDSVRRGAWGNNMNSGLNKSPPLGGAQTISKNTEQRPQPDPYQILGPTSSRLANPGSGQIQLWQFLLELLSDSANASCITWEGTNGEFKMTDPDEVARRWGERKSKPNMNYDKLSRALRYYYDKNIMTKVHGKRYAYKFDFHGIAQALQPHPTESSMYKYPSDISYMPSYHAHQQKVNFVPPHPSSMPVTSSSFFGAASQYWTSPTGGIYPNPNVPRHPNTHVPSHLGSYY
The gist of the method: (§1)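 After expression in yeast as GST fusions, human transcription factors were bound to glutathione beads, DNA-barcoded and mixed with a tag-only sample. The pools were incubated with 200 nmole of a 16-mer random double-stranded DNA library in Tris/NaCl/DTT/glycerol buffer (30 min, room temperature), washed and crosslinked with 0.1% formaldehyde. Proximity ligation with BsaI/T4 ligase ran for 1 h at 37 °C, before PCR amplification and sequencing on an Illumina NextSeq500. Binding signal is a hexamer's read frequency for a factor divided by its frequency for the tag-only sample.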

In a further assay the target is T2, ELK1 (Homo sapiens, UniProt P19419 1-428).
T2 sequence: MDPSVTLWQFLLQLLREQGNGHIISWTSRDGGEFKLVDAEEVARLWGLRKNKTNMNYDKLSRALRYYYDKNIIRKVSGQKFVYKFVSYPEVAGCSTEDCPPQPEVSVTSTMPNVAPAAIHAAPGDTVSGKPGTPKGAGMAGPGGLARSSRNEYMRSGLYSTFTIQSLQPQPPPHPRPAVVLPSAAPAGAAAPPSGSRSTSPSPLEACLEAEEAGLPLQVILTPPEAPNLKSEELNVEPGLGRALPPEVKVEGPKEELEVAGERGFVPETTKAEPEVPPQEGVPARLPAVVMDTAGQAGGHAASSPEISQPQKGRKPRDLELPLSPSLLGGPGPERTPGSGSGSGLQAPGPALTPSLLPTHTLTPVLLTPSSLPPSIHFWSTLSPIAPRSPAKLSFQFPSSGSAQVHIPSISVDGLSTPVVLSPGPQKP
The method, boiled down: as §1

The target of another assay is T3, GABPA (Homo sapiens, UniProt Q06546 1-454).
T3 sequence: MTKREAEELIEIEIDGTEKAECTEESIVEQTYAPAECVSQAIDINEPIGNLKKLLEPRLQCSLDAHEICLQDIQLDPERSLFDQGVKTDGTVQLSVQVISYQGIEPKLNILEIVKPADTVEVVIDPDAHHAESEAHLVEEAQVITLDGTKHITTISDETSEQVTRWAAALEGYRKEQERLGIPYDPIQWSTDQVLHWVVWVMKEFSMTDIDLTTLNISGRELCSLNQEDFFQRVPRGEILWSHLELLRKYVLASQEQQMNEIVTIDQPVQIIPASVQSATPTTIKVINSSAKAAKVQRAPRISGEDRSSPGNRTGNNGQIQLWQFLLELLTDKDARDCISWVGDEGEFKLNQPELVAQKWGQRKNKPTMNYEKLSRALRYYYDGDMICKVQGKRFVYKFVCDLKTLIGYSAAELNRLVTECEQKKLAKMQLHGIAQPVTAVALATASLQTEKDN
The gist of the method:
as §1

A further assay deals with T4, ERG (Homo sapiens, UniProt P11308 1-479).
T4 sequence: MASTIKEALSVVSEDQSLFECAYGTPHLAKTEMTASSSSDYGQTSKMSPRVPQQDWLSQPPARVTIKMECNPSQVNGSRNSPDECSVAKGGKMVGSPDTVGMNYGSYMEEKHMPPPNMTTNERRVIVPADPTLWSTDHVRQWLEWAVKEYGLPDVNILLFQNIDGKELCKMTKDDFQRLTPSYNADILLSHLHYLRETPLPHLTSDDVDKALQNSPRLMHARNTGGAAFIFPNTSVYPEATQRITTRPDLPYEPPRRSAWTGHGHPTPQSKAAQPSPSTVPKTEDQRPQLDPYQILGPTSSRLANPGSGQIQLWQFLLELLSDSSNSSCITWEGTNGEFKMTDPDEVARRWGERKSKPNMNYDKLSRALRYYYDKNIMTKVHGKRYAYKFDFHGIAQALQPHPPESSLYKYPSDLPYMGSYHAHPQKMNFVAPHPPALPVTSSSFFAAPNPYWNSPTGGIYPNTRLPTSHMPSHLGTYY
The gist of the method:
as §1

Another assay concerns the target ELF1 (Homo sapiens, UniProt P32519 1-619). The gist of the method:
as §1

The next assay addresses T5, EHF (Homo sapiens, UniProt Q9NZC4 1-300).
T5 sequence: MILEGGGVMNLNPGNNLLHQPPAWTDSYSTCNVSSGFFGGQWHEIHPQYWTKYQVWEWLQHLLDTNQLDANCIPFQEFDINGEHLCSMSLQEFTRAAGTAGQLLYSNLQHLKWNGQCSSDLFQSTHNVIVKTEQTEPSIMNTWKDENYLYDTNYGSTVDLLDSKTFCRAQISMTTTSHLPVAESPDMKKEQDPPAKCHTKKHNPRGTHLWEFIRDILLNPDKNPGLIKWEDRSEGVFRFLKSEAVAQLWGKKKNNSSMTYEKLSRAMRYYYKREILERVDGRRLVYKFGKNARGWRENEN
The gist of the method: as §1

A further assay concerns the target SPI1 (Homo sapiens, UniProt P17947 1-270). The gist of the method:
as §1

The next assay concerns the target SPIB (Homo sapiens, UniProt Q01892 1-262). The method, boiled down: as §1
A further assay deals with T6, ELK3 (Homo sapiens, UniProt P41970 1-407).
T6 sequence: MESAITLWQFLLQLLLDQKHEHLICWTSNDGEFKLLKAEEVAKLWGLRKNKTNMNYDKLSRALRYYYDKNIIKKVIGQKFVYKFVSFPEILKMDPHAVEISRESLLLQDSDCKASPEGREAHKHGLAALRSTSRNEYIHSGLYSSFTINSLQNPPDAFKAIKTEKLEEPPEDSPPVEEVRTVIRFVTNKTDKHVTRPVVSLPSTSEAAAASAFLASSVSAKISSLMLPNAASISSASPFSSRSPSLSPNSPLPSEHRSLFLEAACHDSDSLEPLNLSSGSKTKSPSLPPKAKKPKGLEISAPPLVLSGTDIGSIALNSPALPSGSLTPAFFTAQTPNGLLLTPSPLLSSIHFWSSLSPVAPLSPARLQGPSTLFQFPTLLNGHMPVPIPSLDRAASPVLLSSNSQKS
The gist of the method:
as §1

SPIB, sequence (Q01892 whole entry): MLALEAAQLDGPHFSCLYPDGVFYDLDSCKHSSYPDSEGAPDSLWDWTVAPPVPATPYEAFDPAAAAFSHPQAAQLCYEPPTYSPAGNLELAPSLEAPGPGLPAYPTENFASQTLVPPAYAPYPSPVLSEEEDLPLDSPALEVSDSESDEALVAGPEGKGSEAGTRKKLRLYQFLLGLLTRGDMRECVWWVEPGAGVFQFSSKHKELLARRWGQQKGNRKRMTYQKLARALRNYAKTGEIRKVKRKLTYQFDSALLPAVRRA
ELF1, sequence (P32519 whole entry): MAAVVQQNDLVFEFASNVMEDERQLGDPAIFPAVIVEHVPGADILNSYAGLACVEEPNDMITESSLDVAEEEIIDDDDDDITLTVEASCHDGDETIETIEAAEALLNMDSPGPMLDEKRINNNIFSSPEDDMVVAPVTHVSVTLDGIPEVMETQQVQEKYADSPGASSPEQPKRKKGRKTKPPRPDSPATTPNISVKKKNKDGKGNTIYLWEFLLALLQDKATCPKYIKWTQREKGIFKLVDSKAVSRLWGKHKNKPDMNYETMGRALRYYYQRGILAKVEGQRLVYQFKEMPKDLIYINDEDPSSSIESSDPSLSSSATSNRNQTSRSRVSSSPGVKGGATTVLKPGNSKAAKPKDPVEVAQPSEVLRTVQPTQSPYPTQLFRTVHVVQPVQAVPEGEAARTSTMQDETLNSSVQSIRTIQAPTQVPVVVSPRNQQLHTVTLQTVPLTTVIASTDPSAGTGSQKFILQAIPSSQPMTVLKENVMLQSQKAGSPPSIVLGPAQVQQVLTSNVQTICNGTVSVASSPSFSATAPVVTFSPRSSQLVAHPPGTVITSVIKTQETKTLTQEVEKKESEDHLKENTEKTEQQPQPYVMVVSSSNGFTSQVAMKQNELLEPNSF

CTTTAC: the binding signal is 1.24 fold enrichment (6-mer frequency, TF over GST control) with FLI1; 1.43 fold enrichment (6-mer frequency, TF over GST control) with ELK1; 1.51 fold enrichment (6-mer frequency, TF over GST control) with GABPA; 1.31 fold enrichment (6-mer frequency, TF over GST control) with ERG; 1.4 fold enrichment (6-mer frequency, TF over GST control) in the assay with ELF1; 1.38 fold enrichment (6-mer frequency, TF over GST control) with EHF. The binding signal with SPI1 is 1.4 fold enrichment (6-mer frequency, TF over GST control); in the assay with SPIB, 1.41 fold enrichment (6-mer frequency, TF over GST control); in the assay with ELK3, 1.47 fold enrichment (6-mer frequency, TF over GST control).
For GAAACA, the binding signal with FLI1 was 1.38 fold enrichment (6-mer frequency, TF over GST control); in the assay with ELK1 it was 1.4 fold enrichment (6-mer frequency, TF over GST control); with GABPA it was 1.22 fold enrichment (6-mer frequency, TF over GST control); with ERG it was 1.32 fold enrichment (6-mer frequency, TF over GST control); in the assay with ELF1 it was 1.35 fold enrichment (6-mer frequency, TF over GST control); with EHF it was 1.45 fold enrichment (6-mer frequency, TF over GST control). In addition, the binding signal in the assay with SPI1 was 1.3 fold enrichment (6-mer frequency, TF over GST control); with SPIB it was 1.36 fold enrichment (6-mer frequency, TF over GST control); with ELK3 it was 1.38 fold enrichment (6-mer frequency, TF over GST control).
In the case of TCCGCG, the binding signal with FLI1 is 1.25 fold enrichment (6-mer frequency, TF over GST control); with ELK1 it was 1.27 fold enrichment (6-mer frequency, TF over GST control); in the assay with GABPA, 1.03 fold enrichment (6-mer frequency, TF over GST control); with ERG it was 1.41 fold enrichment (6-mer frequency, TF over GST control); in the assay with ELF1, 1.2 fold enrichment (6-mer frequency, TF over GST control); in the assay with EHF, 1.23 fold enrichment (6-mer frequency, TF over GST control). Also, the binding signal in the assay with SPI1 is 1.3 fold enrichment (6-mer frequency, TF over GST control); in the assay with SPIB, 1.36 fold enrichment (6-mer frequency, TF over GST control); in the assay with ELK3, 1.14 fold enrichment (6-mer frequency, TF over GST control).
Take CTTACC: the binding signal was 1.21 fold enrichment (6-mer frequency, TF over GST control) with FLI1; 1.22 fold enrichment (6-mer frequency, TF over GST control) with ELK1; 1.26 fold enrichment (6-mer frequency, TF over GST control) in the assay with GABPA; 1.24 fold enrichment (6-mer frequency, TF over GST control) in the assay with ERG; 1.24 fold enrichment (6-mer frequency, TF over GST control) with ELF1; 1.17 fold enrichment (6-mer frequency, TF over GST control) with EHF. Moreover, the binding signal with SPI1 is 1.34 fold enrichment (6-mer frequency, TF over GST control); with SPIB, 1.32 fold enrichment (6-mer frequency, TF over GST control); with ELK3, 1.26 fold enrichment (6-mer frequency, TF over GST control).
Regarding TCTACG, the binding signal in the assay with FLI1 was 1.37 fold enrichment (6-mer frequency, TF over GST control); in the assay with ELK1, 1.4 fold enrichment (6-mer frequency, TF over GST control); with GABPA, 1.3 fold enrichment (6-mer frequency, TF over GST control); with ERG it was 1.32 fold enrichment (6-mer frequency, TF over GST control); with ELF1 it was 1.38 fold enrichment (6-mer frequency, TF over GST control); in the assay with EHF, 1.32 fold enrichment (6-mer frequency, TF over GST control). Moreover, the binding signal with SPI1 is 1.49 fold enrichment (6-mer frequency, TF over GST control); in the assay with SPIB, 1.44 fold enrichment (6-mer frequency, TF over GST control); in the assay with ELK3, 1.28 fold enrichment (6-mer frequency, TF over GST control).
Consider ACCATC, for which the binding signal was 1.18 fold enrichment (6-mer frequency, TF over GST control) in the assay with FLI1; 1.14 fold enrichment (6-mer frequency, TF over GST control) in the assay with ELK1; 1.19 fold enrichment (6-mer frequency, TF over GST control) in the assay with GABPA; 1.1 fold enrichment (6-mer frequency, TF over GST control) in the assay with ERG; 1.21 fold enrichment (6-mer frequency, TF over GST control) with ELF1; 1.12 fold enrichment (6-mer frequency, TF over GST control) with EHF. Further, the binding signal with SPI1 is 1.15 fold enrichment (6-mer frequency, TF over GST control); in the assay with SPIB, 1.07 fold enrichment (6-mer frequency, TF over GST control); with ELK3, 1.24 fold enrichment (6-mer frequency, TF over GST control).
For the sequence TGCGTT, the binding signal is 1.04 fold enrichment (6-mer frequency, TF over GST control) with FLI1; 1.09 fold enrichment (6-mer frequency, TF over GST control) in the assay with ELK1; 1.17 fold enrichment (6-mer frequency, TF over GST control) with GABPA; 1.12 fold enrichment (6-mer frequency, TF over GST control) in the assay with ERG; 1.12 fold enrichment (6-mer frequency, TF over GST control) with ELF1; 1.08 fold enrichment (6-mer frequency, TF over GST control) with EHF. Also, the binding signal in the assay with SPI1 is 1.1 fold enrichment (6-mer frequency, TF over GST control); with SPIB it was 1.11 fold enrichment (6-mer frequency, TF over GST control); with ELK3, 1.13 fold enrichment (6-mer frequency, TF over GST control).
Consider TACATT, for which the binding signal with FLI1 is 1.32 fold enrichment (6-mer frequency, TF over GST control); with ELK1, 1.17 fold enrichment (6-mer frequency, TF over GST control); with GABPA, 1.23 fold enrichment (6-mer frequency, TF over GST control); in the assay with ERG, 1.21 fold enrichment (6-mer frequency, TF over GST control); with ELF1, 1.26 fold enrichment (6-mer frequency, TF over GST control); with EHF, 1.19 fold enrichment (6-mer frequency, TF over GST control). The binding signal was 1.14 fold enrichment (6-mer frequency, TF over GST control) with SPI1; 1.29 fold enrichment (6-mer frequency, TF over GST control) with SPIB; 1.23 fold enrichment (6-mer frequency, TF over GST control) with ELK3.

The record behind these values is publication PMC7862700, “An all-to-all approach to the identification of sequence-specific readers for epigenetic DNA modifications on cytosine”.
